According to PubChem BioAssay:
A number with no mark means an inactive call. Active and inactive are the calls of the source. Cut-off read from the data, not from the text of the source, unless noted: active = inhibition above about 33%; inactive = the rest.

Target: Steroidogenic factor 1 (Homo sapiens) (UniProt Q13285)
Assay: SF1 (NR5A1) inverse agonists, counter-screen for LRH-1 inverse agonist project, cell-based, luminescence, high throughput (AID 651614; in the data active = inhibition above about 44%;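 note: cells cotransfected with StAR promoter reporter and SF1 expression vector; 0% = vehicle on cells with receptor and 100% = vehicle on cells lacking receptor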)
Settings: cell-based SF1 luciferase reporter, at 3.6 µM, hits give high values

Sequence of Steroidogenic factor 1 (Homo sapiens) (Q13285 whole entry, looked up): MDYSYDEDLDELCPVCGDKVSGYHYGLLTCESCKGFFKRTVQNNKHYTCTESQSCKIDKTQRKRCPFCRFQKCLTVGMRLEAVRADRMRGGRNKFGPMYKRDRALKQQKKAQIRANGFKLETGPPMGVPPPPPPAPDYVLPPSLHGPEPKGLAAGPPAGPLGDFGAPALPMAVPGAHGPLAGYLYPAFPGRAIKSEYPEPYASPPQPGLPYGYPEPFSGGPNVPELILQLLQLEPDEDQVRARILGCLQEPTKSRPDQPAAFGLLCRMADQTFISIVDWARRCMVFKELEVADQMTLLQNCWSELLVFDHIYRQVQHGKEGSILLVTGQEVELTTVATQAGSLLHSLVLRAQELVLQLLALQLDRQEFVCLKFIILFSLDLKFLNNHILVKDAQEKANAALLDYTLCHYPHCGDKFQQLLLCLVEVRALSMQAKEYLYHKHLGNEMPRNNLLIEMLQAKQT

| Structure (SMILES) | inhibition |
| --- | --- |
| OCCCNc1ncnc2oc(-c3ccccc3)c(-c3ccccc3)c12 | 27.6% |
| COc1ccc(NC(=O)CSc2ncnc3c2cnn3Cc2ccccc2)cc1 | 62.2% (active) |
| Cc1ccc(CNC(=O)CN2C(=O)NC3(CCCC3)C2=O)cc1 | 43.7% (active) |
| Cc1cc(C(=O)CSc2nnnn2-c2ccccc2)c(C)n1-c1ccc2c(c1)OCO2 | 28.5% |
| C[C@H](CO)N1C[C@H](C)[C@H](CN(C)Cc2ccncc2)Oc2cc(-c3ccccc3F)ccc2S1(=O)=O | 64.6% (active) |
| Clc1ccccc1-c1nnc2sc(-c3ccncc3)nn12 | 50.9% (active) |
| CCOc1ccc(C(=O)c2cc([N+](=O)[O-])ccc2Cl)cc1 | 39.5% |
| O=C(c1ccc([N+](=O)[O-])o1)N1CCN(c2nc3c(Cl)cccc3s2)CC1 | 61.3% (active) |
| COc1ccc(-c2nnc(NC(=O)c3ccc([N+](=O)[O-])o3)o2)c(OC)c1 | 57% (active) |
| Cc1onc(-c2c(F)cccc2Cl)c1C(=O)Oc1ccccc1 | 33.8% |
| Cc1ccc(NC(=O)COC(=O)C(NS(=O)(=O)c2ccc(Cl)cc2)C(C)O)c(Br)c1 (stereo unspecified) | 57.6% (active) |

Tested on: not listed separately
Assay: VP16 transactivation reporter inhibitors, counter-screen for LRH-1 inverse agonist project, cell-based, luminescence, high throughput (AID 651615)
Settings: Gal4-VP16 luciferase reporter cells, at 3.6 µM, hits give high values

| Structure (SMILES) | inhibition |
| --- | --- |
| Cc1c([N+](=O)[O-])cc(C(=O)Nc2ccc(Cc3ccncc3)cc2)cc1[N+](=O)[O-] | -0.27% |
| Cc1cccc(-c2cc(NCCc3cccnc3)n3nccc3n2)c1 | -2.05% |
| CC1(C)CC(=O)C=C(c2ccc3c(c2)OCO3)C1 | 2.47% |
| COc1ccc(-c2c(-c3ccccc3)c(C(=O)C(=O)NCCCN(C)C)n3ccc4cc(OC)c(OC)cc4c23)cc1OC | 2.99% |
| O=C(Cc1c(F)cccc1Cl)Nc1ccncc1 | -7.58% |
| COc1cc(C(=O)Nc2ccccc2C(=O)Nc2ccccn2)cc(OC)c1OC | -2.31% |
| CN(C)S(=O)(=O)c1cccc(C(=O)OCC(=O)Nc2ccc3c(c2)OCCO3)c1 | 10.7% |
| CCOc1ccc(NC(=O)Cn2nc(-c3ccccc3Cl)n(CC)c2=S)cc1 | 2.74% |
| O=C(Nc1ccc(Oc2ccccc2)cc1)c1csc([C@H]2C[C@H](O)[C@@H](CO)O2)n1 | 54.4% (active) |
| COc1ccc(-c2cc(NC=O)c3ncc(-c4ccc(C(C)=O)cc4)n3c2)cn1 | -15.1% |
| CCOC(=O)c1ccc(N2CCN(C(=O)c3ccccc3)CC2)c(NC(=O)c2ccco2)c1 | -26.2% |
| O=C(Nc1cc(Cl)ccc1-n1cncn1)c1ccc([N+](=O)[O-])o1 | -24.7% |
| CCCc1cc(NCCOCCO)n2c(nc3ccccc32)c1C#N | -14.6% |
| CCOc1ccc(CCNC(=O)COC(=O)c2cccnc2OCC)cc1OCC | 0.35% |
| Cc1ccc(-c2nn3c(C)nnc3s2)cc1NC(=O)c1ccco1 | -12.3% |
| Cc1c(Cl)cccc1NC(=O)CS(=O)(=O)c1ccccc1 | -1.09% |
| COc1ccc(OCCNC(=O)C2(C)CCN2Cc2ccc(SC)cc2)cc1 (stereo unspecified) | 2.76% |
| CCOc1ccc(Br)cc1C1=NN(C(C)=O)C(c2ccc([N+](=O)[O-])s2)O1 (stereo unspecified) | -1.66% |
| Oc1cccc(Nc2nc(N3CCOCC3)nc(N3CCOCC3)n2)c1 | 21% |
| CCN(CC)C1=CC(=O)OC12CCCCC2 | -9.57% |

| Structure (SMILES) | inhibition |
| --- | --- |
| O=C(NCc1cccc(C(F)(F)F)c1)c1cc(-c2ccccc2)nn1CC1CC(c2cccnc2)=NO1 (stereo unspecified) | 6.07% |
| O=C(Nc1ccc2oc(-c3ccccc3F)nc2c1)c1ccc([N+](=O)[O-])o1 | -24.7% |
| Cc1cc(OCC(=O)Nc2ccc(OCc3ccccc3)cc2)nc(C(C)C)n1 | 15.2% |
| Cc1onc(-c2ccccc2Cl)c1C(=O)O/N=C(\N)c1ccc([N+](=O)[O-])o1 | -5.99% |
| O=C(c1ccccc1)N1CCN(c2ccc([N+](=O)[O-])c(N3CCOCC3)c2)CC1 | 3.81% |
| COCCNc1ncnc2c1ncn2[C@H]1CN(CCc2ccccc2)C[C@@H](CO)O1 | 3.57% |
| C=CCNc1sc(C(=O)c2ccccc2)c(N)c1C#N | 6.37% |
| COc1ccc(CNC(=O)O[C@@H]2C[C@H]3C(=O)N(c4ccccc4)C(=O)[C@H]3[C@@]3(CN(S(=O)(=O)c4ccc(C)cc4)C[C@H]3C)[C@@H]2O)cc1OC | 8.56% |
| COC(=O)c1ccc([C@H](NC(=O)c2ccco2)[C@]2(C)C[C@H]2C2CCCCC2)cc1 | 2.54% |
| OCCCNc1ncnc2oc(-c3ccccc3)c(-c3ccccc3)c12 | 13.3% |
| COc1ccc(NC(=O)CSc2ncnc3c2cnn3Cc2ccccc2)cc1 | 2.38% |
| Cc1ccc(CNC(=O)CN2C(=O)NC3(CCCC3)C2=O)cc1 | 0.14% |
| Cc1cc(C(=O)CSc2nnnn2-c2ccccc2)c(C)n1-c1ccc2c(c1)OCO2 | 27.6% |
| C[C@H](CO)N1C[C@H](C)[C@H](CN(C)Cc2ccncc2)Oc2cc(-c3ccccc3F)ccc2S1(=O)=O | 11.1% |
| Clc1ccccc1-c1nnc2sc(-c3ccncc3)nn12 | 3.81% |
| CCOc1ccc(C(=O)c2cc([N+](=O)[O-])ccc2Cl)cc1 | -1.79% |
| O=C(c1ccc([N+](=O)[O-])o1)N1CCN(c2nc3c(Cl)cccc3s2)CC1 | 3.24% |
| COc1ccc(-c2nnc(NC(=O)c3ccc([N+](=O)[O-])o3)o2)c(OC)c1 | 10.2% |
| Cc1onc(-c2c(F)cccc2Cl)c1C(=O)Oc1ccccc1 | 11.2% |
| Cc1ccc(NC(=O)COC(=O)C(NS(=O)(=O)c2ccc(Cl)cc2)C(C)O)c(Br)c1 (stereo unspecified) | -12.9% |
